Here are results for 5 compounds from PubChem BioAssay.

Structures are written as SMILES. Records with an inconclusive call do not appear. The source made the active and inactive calls.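 How the source made its calls, unless noted: active means viability loss from added drug above about 55%, and viability with drug at most 40%, in both replicates (limit read from the data, passing the limit was not always enough); inconclusive means both conditions met in only one replicate; inactive means neither replicate meets both conditions.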

Assay [1] is described as follows: Her2 expression decrease, cell viability multiplex – SKBR3 breast tumor cells, AlphaScreen, ATP viability, primary screen (AID 461;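 active means Her2 level under about 52% in both replicate screens, with viability over 70% of control, limit read from the data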;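 on Her2 level: lower value means less Her2 protein in the cells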;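 on viability: percent of carrier control wells set as 100% viability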). The following applies: SKBR3 Her2 protein level, 18-24 h, measured here: SKBR3 viability, ATP luminescence, at 10 µM. Background: Alpha assays give light when donor and acceptor beads are brought close together.
Assay [2] concerns the target Receptor tyrosine-protein kinase erbB-2 (Homo sapiens) (UniProt P04626). Described as above. The following applies: 18-24 h, at 10 µM, stronger effect = lower value.
The nature of assay [3]: reduced viability of SK-BR-3 breast cancer cells – cell-based, 24 h, human, pilot screen (AID 572;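 active means viability at or below 10% of carrier control in both of two separate runs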;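 further: compound exposure lasted between 18 and 24 h rather than exactly 24 h; 100% = carrier-treated control wells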). Conditions: SK-BR-3 viability, CellTiter-Glo luminescence, at 10 µM, stronger effect = lower value.
Assay [4] is described as follows: HUVEC growth inhibition – cell-based, human, primary screen (AID 575;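 active means viability at or below 30% in both replicate assays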;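 further: 100% = median of untreated cell wells with 0.1% DMSO on each plate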). Conditions: HUVEC proliferation, CellTiter-Glo luminescence, 72 h; at 10 µM; stronger effect = lower value. On the technique in general: In ATP-based viability assays light output follows the ATP content of the culture.
The nature of assay [5]: H69AR cell proliferation blockers – human, duplicate replicates, primary screen (AID 580;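 active means viability at or under a set limit in both replicates, limit being median viability minus 3 SD, cut at about 48% in these data, passing the limit was not always enough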;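 further: 100% = mean luminescence of untreated wells and 0% = no signal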). The following applies: H69AR lung tumor cells viability, ATP luminescence, 72 h; at 10 µM; stronger effect = lower value.
Assay [6] in a line: MRP1 drug-resistance reversers in H69AR cells – cell-based, doxorubicin co-treatment, pilot screen (AID 601). The following applies: CellTiter-Glo, 72 h, at 10 µM; for differential viability (reversal): stronger effect = higher value.
A short description of assay [7]: yeast transport mutant growth inhibition pilot in 384-well plates, post-Golgi transport modulator project (AID 636; in the data active means inhibition above about 31%). Conditions: absorbance 615 nm, about 18 h, stronger effect = higher value.
Assay [8] in a line: growth suppression of yeast trafficking mutant, preliminary HTS, modulators of trafficking downstream of Golgi apparatus project, 1536-format plate, OD 615 nm (AID 637; in the data active means inhibition above about 30%). Conditions: yeast transport mutant growth, absorbance 615 nm, 18 h; stronger effect = higher value.
Assay [9] in a line: S. cerevisiae growth inhibition in permissive medium (OD615), pilot counter-assay for S. cerevisiae lifespan shortening project, permissive growth control (AID 705;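 active means growth inhibition above 25% in both replicates, a cutoff set 3 SD above the mean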). The following applies: OD615, 24 h, at 10 µM, stronger effect = higher value.
The nature of assay [10]: S. cerevisiae growth inhibition in restrictive medium, OD615, pilot screen, restrictive growth control, yeast lifespan reduction project (AID 706;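 active means growth inhibition above a set limit, 3 SD over mean compound inhibition, in both replicates, cut at about 43% in these data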;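 further: modified DeaD lifespan yeast strain shifted to restrictive glucose medium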). Conditions: OD615, 48 h, at 10 µM, stronger effect = higher value.
Assay [11] in a line: doxorubicin toxicity protection in MRP-1 cells – H69AR cells, CellTiter-Glo, duplicate, MRP-1 activator project, pilot screen (AID 807;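 active means viability increase at or above a cutoff of the median across tested compounds plus 3 SD, cut at about 8.5% in these data, passing the limit was not always enough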;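 further: compound pretreatment 18-22 h then 72 h combined with doxorubicin; 0% = doxorubicin alone and 100% = vehicle without doxorubicin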). The following applies: H69AR viability with doxorubicin, CellTiter-Glo luminescence; at 10 µM; stronger effect = higher value.
The nature of assay [12]: viability of HCT116 without oncogenic beta-catenin – human colon tumor cells, pilot screen (AID 823;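 active means cell viability at or below a set limit in both duplicate runs, the limit being the all-compound median minus 4 SD, cut at about 23% in these data, passing the limit was not always enough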;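 further: 0% = wells killed by 20 µM Hyamine and 100% = untreated DMSO cell wells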). Conditions: HCT116 beta-catenin knockout viability, CellTiter-Glo, 60 h; at 10 µM; stronger effect = lower value.
Assay [13] in a line: viability of PTEN-null HCT116 cells – cell-based, HCT116 clonal line, CellTiter-Glo, pilot screen (AID 824;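 active means viability at or below 27.92% in each of two runs, the all-compound median minus 4 SD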;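 further: 0% = 20 µM Hyamine control and 100% = vehicle cell control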). The following applies: HCT116 PTEN-deleted viability, 60 h, at 10 µM, stronger effect = lower value.
The nature of assay [14]: RAM pathway blockade in budding yeast – dse1pr::URA3 reporter, 5-FOA selection, pilot screen (AID 869;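 active means inhibition over a set limit, the all-compound mean plus 3 SD, in both replicate runs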;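 further: 0% = DMSO wells with no growth and 100% = 10 µM 1-NA-PP1 with full growth; RAM network block rescues cells from 5-FOA so hits raise OD615 growth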). Conditions: S. cerevisiae dse1pr::URA3 5-FOA growth, OD615, 2 d; at 10 µM; stronger effect = higher value; strain carries analog-sensitive mutant Cbk1 kinase.
A short description of assay [15]: RAM signaling pathway blockade in yeast – S. cerevisiae, Pdr1DBD-CYC8 efflux-inhibited sensitized strain, primary screen (AID 1298;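 active means RAM network inhibition above 8.4% in each of two replicates, 3 SD over the compound average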;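 further: 0% = DMSO untreated cells without growth and 100% = 10 µM 1-NA-PP1 full growth; higher means more yeast growth rescued from 5-FOA killing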). The following applies: S. cerevisiae cbk1-as DSE1-URA3 strain, 5-FOA growth OD615, 2 d; at 50 µM; stronger effect = higher value.
[16] abbreviates: H69AR cells + 2 uM doxorubicin, measured here: viability with 2 uM doxorubicin, stronger effect = lower value.
Where [17] appears, read: H69AR cells, compound alone cytotoxicity.

Chain of Receptor tyrosine-protein kinase erbB-2 (Homo sapiens) (P04626 whole entry, looked up): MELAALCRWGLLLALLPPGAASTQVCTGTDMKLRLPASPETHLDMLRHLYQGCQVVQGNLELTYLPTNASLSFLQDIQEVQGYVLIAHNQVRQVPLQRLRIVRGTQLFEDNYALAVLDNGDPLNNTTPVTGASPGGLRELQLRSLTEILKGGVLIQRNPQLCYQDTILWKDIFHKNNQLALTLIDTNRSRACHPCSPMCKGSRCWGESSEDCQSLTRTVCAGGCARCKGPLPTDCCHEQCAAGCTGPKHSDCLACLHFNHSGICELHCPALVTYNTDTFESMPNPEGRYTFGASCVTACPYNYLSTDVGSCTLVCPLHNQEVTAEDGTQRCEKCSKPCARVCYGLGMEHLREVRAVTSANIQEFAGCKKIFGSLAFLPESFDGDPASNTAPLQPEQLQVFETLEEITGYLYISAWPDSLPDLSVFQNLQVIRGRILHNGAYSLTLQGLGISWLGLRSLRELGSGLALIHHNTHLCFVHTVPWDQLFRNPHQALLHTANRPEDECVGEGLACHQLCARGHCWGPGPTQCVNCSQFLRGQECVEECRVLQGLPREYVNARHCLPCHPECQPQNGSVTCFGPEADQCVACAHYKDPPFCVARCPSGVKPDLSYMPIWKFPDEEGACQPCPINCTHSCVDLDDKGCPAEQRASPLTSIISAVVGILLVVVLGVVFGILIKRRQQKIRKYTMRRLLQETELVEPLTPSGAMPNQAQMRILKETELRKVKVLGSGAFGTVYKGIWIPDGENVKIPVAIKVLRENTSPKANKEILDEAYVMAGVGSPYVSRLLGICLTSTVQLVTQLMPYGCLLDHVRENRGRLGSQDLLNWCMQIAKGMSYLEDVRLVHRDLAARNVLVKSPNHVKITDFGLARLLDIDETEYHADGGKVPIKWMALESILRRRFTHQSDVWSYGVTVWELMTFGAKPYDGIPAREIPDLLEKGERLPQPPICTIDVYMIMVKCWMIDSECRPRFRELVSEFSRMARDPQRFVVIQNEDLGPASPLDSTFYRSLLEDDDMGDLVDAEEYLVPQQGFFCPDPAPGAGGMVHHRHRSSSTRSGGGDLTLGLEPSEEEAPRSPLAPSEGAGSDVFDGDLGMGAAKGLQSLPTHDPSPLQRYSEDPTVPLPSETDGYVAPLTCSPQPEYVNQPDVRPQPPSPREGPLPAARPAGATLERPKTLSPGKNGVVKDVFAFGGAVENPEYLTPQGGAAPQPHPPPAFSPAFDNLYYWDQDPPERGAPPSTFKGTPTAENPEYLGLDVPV

In the case of `CCCSc1nnc2nc3c(nn12)c1ccccc1n3C`, the viability (as a rule, a read-out of living cells in per cent, often relative to untreated cells) in assay [1] was 86%; in assay [3], 86% (inactive); in [4] it was 98.9% (inactive); in assay [5], 89.3% (inactive); in [6] (setting [16]), 86.9%; in assay [6] (setting [17]), 89.3%. Further, the values for the viability in assay [12] and in assay [13] were 105% (inactive) and 97% (inactive), respectively. Further, in assay [2], the Her2 level was 85.5% (inactive). In [6] (H69AR cells + 2 uM doxorubicin), the differential viability (reversal) was 2.42% (inactive). The inhibition (commonly the relative decrease from the control value, in per cent) was -0.27% (inactive) in assay [7], 7.21% (inactive) in [8] and 1.27% (inactive) in [14]. The growth inhibition in assay [9] was 3.75% (inactive); in [10] it was 2.38% (inactive). Further, in assay [11], the viability increase was -4.48% (inactive). Moreover, the RAM network inhibition in [15] was 0.96% (inactive).

Consider `O=C1c2ccccc2S(=O)(=O)N1CC(O)Cn1c2ccccc2c2ccccc21` (stereo not given), for which the viability was 90% in assay [1]; 90% (inactive) in assay [3]; 73.2% (inactive) in assay [4]; 85% (inactive) in assay [5]; 87.6% in [6] (setting [16]); 85% in [6] (setting [17]). Moreover, the viability was 89.7% (inactive) in [12] and 96.3% (inactive) in assay [13]. Also, the Her2 level in [2] was 96% (inactive). The differential viability (reversal) in assay [6] (H69AR cells + 2 uM doxorubicin) is -2.51% (inactive). Further, the inhibition in assay [7] is 99.3% (active); in [8] it was 94.7% (active); in assay [14], 2.46% (inactive). Also, the growth inhibition in assay [9] was -2.73% (inactive); in assay [10] it was 9.13% (inactive). Moreover, the viability increase in assay [11] is -1.19% (inactive). The RAM network inhibition in assay [15] is 0.57% (inactive).

In the case of `O=C(c1sc2ccccc2c1Cl)N(Cc1cccs1)C1CCS(=O)(=O)C1` (stereo not given), the viability in assay [1] is 100%; in assay [3], 100% (inactive); in [4], 73.2% (inactive); in [5], 85.5% (inactive); in assay [6] (setting [16]), 81.8%; in assay [6] (setting [17]), 85.5%. The viability was 92.2% (inactive) in assay [12] and 86.5% (inactive) in assay [13]. Further, the Her2 level in [2] is 100% (inactive). For the same compound, the differential viability (reversal) in assay [6] (H69AR cells + 2 uM doxorubicin) is 3.69% (inactive). Further, the inhibition in [7] was 1.07% (inactive); in assay [8], 0.17% (inactive); in assay [14], 0.395% (inactive). The growth inhibition is -7.52% (inactive) in [9] and -11.5% (inactive) in [10]. The viability increase in assay [11] was -4.05% (inactive). Moreover, in [15], the RAM network inhibition is 7.16% (inactive).

With `Clc1cccc(N2CCN(Cc3nc(-c4ccccc4)no3)CC2)c1`, the viability in assay [1] is 90.5%; in [3], 90.5% (inactive); in [4], 109% (inactive); in assay [5] it was 91.3% (inactive); in assay [6] (setting [16]) it was 95.4%; in assay [6] (setting [17]), 91.3%. In addition, the viability in assay [12] is 91.5% (inactive); in assay [13], 90% (inactive). In addition, the Her2 level in assay [2] was 96% (inactive). In assay [6] (H69AR cells + 2 uM doxorubicin), the differential viability (reversal) is -4.04% (inactive). Moreover, the inhibition in assay [7] is 0.53% (inactive); in assay [8] it was -6.5% (inactive); in [14] it was -1.2% (inactive). In addition, the values for the growth inhibition in assay [9] and in [10] were 3.02% (inactive) and 0.865% (inactive), respectively. For the same compound, the viability increase in [11] was -2.61% (inactive). The RAM network inhibition in assay [15] is 4.99% (inactive).

Take `CCOC(=O)Cc1nnc(NC(=O)c2ccccc2OCC)s1`: the viability in assay [1] is 100%; in assay [3], 100% (inactive); in assay [4], 103% (inactive); in assay [5], 98% (inactive); in [6] (setting [16]) it was 88.1%; in [6] (setting [17]), 98%. Further, the viability in [12] and in [13] was 102% (inactive) each time. Also, the Her2 level in assay [2] is 92.5% (inactive). Also, the differential viability (reversal) in assay [6] (H69AR cells + 2 uM doxorubicin) was 9.93% (inactive). The inhibition is 0% (inactive) in [7], -4.26% (inactive) in assay [8] and 1.33% (inactive) in assay [14]. Besides, the growth inhibition in assay [9] was -9.41% (inactive); in assay [10], -14.8% (inactive). Besides, the viability increase in [11] was -0.28% (inactive). The RAM network inhibition in assay [15] is 3.5% (inactive).
